Screening data (PubChem BioAssay)
Pf growth 48h – P. falciparum growth inhibition at 48 hours (one generation). 5.9% of 310,000 active. Potency, µM (highest dose often 28.7 µM), actives largely listed as inhibitors. P. falciparum luciferase growth in erythrocytes, 48 h
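Here the parasites carry a stable luciferase gene and grow inside erythrocytes in Albumax-based RPMI medium with compound for one erythrocytic cycle. Activity is scored as loss of luminescent signal.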
Shiga toxin inh – inhibitors of Shiga toxin in Vero cells; Vero cells, Shiga toxin protein synthesis inhibition reporter; inhibition, % at 38.7 µM; 9.2% of 290,000 active; AID 2315; in the data active = inhibition mostly above about 28%, no sharp cut-off; inactive = mostly below about 43%
Pf growth 96h – P. falciparum growth inhibition at 96 hours | Potency, µM (highest dose often 28.7 µM), hits mostly inhibitors | 6.9% of 320,000 active | P. falciparum luciferase reporter growth, 96 h
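96 h incubation, 37 C, 5% CO2, of luciferase-reporter P. falciparum-infected RBCs (2% hematocrit, 0.05% parasitemia final) with test compounds; endpoint luminescence.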
HCMV antiviral – human cytomegalovirus inhibition; HFF cells, HCMV-luciferase reporter, 72 h; active compounds read low; activity change, negative = inhibition, % at 57.5 µM; 4.5% of 410,000 active; AID 1259415; in the data active = activity change below about -60%; inconclusive = no clear call, values can overlap the other calls; inactive = above about -39%
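Cell-based, HFFs, 1000 cells/well, 16 h 37C; cpds in DMSO + HCMV-luc, MOI 1 PFU/cell; 72 h 37C; OneGlo luminescence after 5 min RT; norm. to buffer vs Salinomycin 10uM.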
CHX counter – counter-screen hit for Shiga toxin inhibitors, cycloheximide. cell reporter, cycloheximide protein synthesis inhibition counterscreen. 12% of 300,000 active. max response, %. AID 2314; in the data active = max response mostly above about 13%, no sharp cut-off; inactive = mostly below about 14%; also: read at 38.3 µM for the half of the compounds with a filed dose
Of the large screens only hits and unclear results are named; the others gave an inactive call. Compounds with a hit are over-represented: about 20% of the library has one in this group of screens. Unless noted, calls follow the shape of the dose curve; as a rule, active = well fitted inhibition curve with a large enough effect; inconclusive = small, poorly fitted or top-dose-only effect, or another doubt; inactive = no such curve, though single readings can be large or run the other way.

O=C(Nc1nc(-c2cc(Cl)sc2Cl)cs1)c1cccs1	Pf growth 48h inconclusive, CHX counter 11
Cc1ccc2oc(=O)c3cc(C(=O)Nc4ccc(F)cc4F)sc3c2c1	none (no result: Pf growth 48h, Shiga toxin inh, Pf growth 96h, CHX counter)
COc1ccc(S(=O)(=O)N2CCCN(CC(=O)Nc3ccc(OC)cc3OC)CC2)cc1	none (no result: Pf growth 48h, Shiga toxin inh, Pf growth 96h, CHX counter)
CCCn1c(-c2ccc[nH]c2=O)nc2cc(C)c(C)cc21	Shiga toxin inh 72, CHX counter 38
Cc1cccc(OCCNC(=S)NC(=O)c2cncc(Br)c2)c1	Pf growth 96h inconclusive
O=C(O)Cn1ncc2ccccc2c1=O	none
C/C=C/c1cc(CN2CCN(c3ccc(OC)cc3)CC2)c(O)c(OC)c1	Pf growth 48h 1.47µM, Pf growth 96h inconclusive
CC(C)(CO)Nc1nc(N2CCCC2)nc(N2CCCC2)n1	Pf growth 48h inconclusive, Pf growth 96h inconclusive
COc1ccccc1C(=O)NC(=S)Nc1ccc(S(=O)(=O)N2CCN(C)CC2)cc1	none
CCN(CC)c1ccc(C2C(C(=O)Nc3ccccn3)=C(C)NC3=C2C(=O)CC(C)(C)C3)cc1 (stereo not drawn)	Pf growth 48h inconclusive
O=C(NC1CCCC1)c1noc2c1CCCCC2	Shiga toxin inh 152, CHX counter 37
Cc1cc(NCc2ccccc2)n2ncnc2n1	none
C(=N\N=C\c1cccnc1)/c1cccnc1	Pf growth 48h inconclusive, Shiga toxin inh 26, Pf growth 96h inconclusive, CHX counter 40 (no result: HCMV antiviral)
C=Cn1cc[n+](CC(=O)c2cc(C(C)(C)C)c(O)c(C(C)(C)C)c2)c1	Pf growth 48h 6.6µM, Pf growth 96h 2.1µM, HCMV antiviral inconclusive
CN(Cc1ccccc1)S(=O)(=O)c1cccc2nsnc12	none
O=C(O)CCN1C(=O)c2ccncc2C1=O	none
Cc1cc(C)nc(Nc2n[nH]c(-c3cccc4ccccc34)n2)n1	Pf growth 48h inconclusive, Pf growth 96h inconclusive, CHX counter 19
CN(C)c1ccc(C(CNS(=O)(=O)c2ccccc2)N2CCc3ccccc32)cc1 (stereo not drawn)	none (no result: Pf growth 48h, Shiga toxin inh, Pf growth 96h, CHX counter)
COc1cccc(-c2noc(-c3ccoc3C)n2)c1	Shiga toxin inh 122.8, CHX counter 38.5
COc1ccccc1-c1cnn2c(NCCc3ccccc3)cc(C)nc12	Shiga toxin inh 75, CHX counter 34
O=C(CCNS(=O)(=O)c1ccccc1C(F)(F)F)NNC(=O)C1COc2ccccc2O1 (stereo not drawn)	none (no result: Shiga toxin inh, CHX counter)
COc1cc(C(=O)NNC(=O)CCOc2ccccc2)cc(OC)c1OC	none (no result: Pf growth 48h, Shiga toxin inh, Pf growth 96h, CHX counter)
Cc1cc(C)cc(NC(=O)COc2ccc(C(=S)N3CCOCC3)cc2)c1	Pf growth 48h inconclusive, HCMV antiviral -62.1
Cc1c(C)c2ccc(OCC(=O)Nc3ccccn3)c(C)c2oc1=O	Shiga toxin inh 34.9, HCMV antiviral -84.5, CHX counter 21.8
CCN(CC)S(=O)(=O)c1ccc(N2CCOCC2)c(NC(=O)CNCCc2ccccc2)c1	Pf growth 48h inconclusive, Pf growth 96h inconclusive
CCCCCCN=C(C)c1ccccc1O	none
CCn1cc2nc(SCc3cc(C)ccc3C)n(CCc3ccccc3)c(=O)c2n1	HCMV antiviral -86 (no result: Pf growth 48h, Shiga toxin inh, Pf growth 96h, CHX counter)
O=C(N/N=C/c1ccc2cccc(OCc3ccccc3)c2n1)c1ccc(Cl)cc1	Shiga toxin inh 61.3, CHX counter 31.3
S=C(NCCCN1CCOCC1)NN=C1c2ccccc2-c2ccccc21	none (no result: Pf growth 48h, Shiga toxin inh, Pf growth 96h, CHX counter)
Cc1ccccc1C(=O)NC(NC(=O)c1ccccc1C)c1cccc([N+](=O)[O-])c1	Pf growth 96h 1.7µM
NC(=O)N/N=C/c1ccc([N+](=O)[O-])o1	Pf growth 48h 11.7µM, Pf growth 96h 5.36µM (no result: Shiga toxin inh, CHX counter)
COc1ccccc1CNC(=O)CCC1N=C2c3ccccc3N=C(SCC(=O)NCC3CCCO3)N2C1=O (stereo not drawn)	Pf growth 96h 4.1µM
COc1ccc(C(C)(C)C)cc1NC(=O)c1[nH]c(C)c(C(C)=O)c1C	Pf growth 48h inconclusive, Pf growth 96h inconclusive
COc1ccc(NC(=O)CSC2=Nc3ccccc3C3=NC(CCC(=O)NCc4cccs4)C(=O)N23)cc1 (stereo not drawn)	HCMV antiviral -73 (no result: Pf growth 48h, Shiga toxin inh, Pf growth 96h, CHX counter)
CCOC(=O)N1CCN(c2nc(-c3ccccc3)c3ccccc3n2)CC1	Pf growth 48h 10µM, Pf growth 96h inconclusive (no result: HCMV antiviral)
CCn1c(SCC(=O)Nc2ccc(OC)c(S(=O)(=O)N3CCCCC3)c2)nnc1C1CC1	Pf growth 96h inconclusive (no result: Shiga toxin inh, CHX counter)
O=C(Nc1ccsc1C(=O)NC1CCCCC1)c1ccccc1	Pf growth 48h 7.4µM, Pf growth 96h inconclusive
CCCN(Cc1nnc(-c2ccccc2Cl)o1)C(=O)c1ccc(C)c(S(=O)(=O)N2CCOCC2)c1	Pf growth 48h inconclusive, Pf growth 96h inconclusive (no result: Shiga toxin inh, CHX counter)
Cc1ccc(-c2onc3ccc(C(=O)O)cc23)cc1	Shiga toxin inh 179.7, CHX counter 91.6
CCCN1Cc2cccc(C(=O)Nc3ccc(CN4CCCC4)cc3)c2C1=O	Pf growth 48h 9.3µM (no result: Pf growth 96h)
CCOc1cc(/C=N/NC(=O)Cc2ccc(C(F)(F)F)cc2[N+](=O)[O-])ccc1O	HCMV antiviral -61
N#CC(Cc1ccc(OC(F)F)cc1)c1nc2ccccc2[nH]1 (stereo not drawn)	Shiga toxin inh 65.9, CHX counter 26.3
CCCCCCNC(=O)n1cc(F)c(=O)[nH]c1=O	Pf growth 48h 4.3µM, Pf growth 96h 2.1µM (no result: Shiga toxin inh, HCMV antiviral, CHX counter)
CSc1nnc(-c2sc(-c3ccccc3)nc2C)n1C	CHX counter 12
O=C(NNC(=O)c1ccccc1Br)c1ccc2nc[nH]c2c1	none
CCOC(=O)C1(Cc2cccc(OC)c2)CCCN(C(=O)c2ccc(OC)o2)C1 (stereo not drawn)	Pf growth 48h inconclusive, Shiga toxin inh 113, CHX counter 41
N=c1n(CCN2CCOCC2)c2ccccc2n1CC(=O)c1cccc([N+](=O)[O-])c1	Pf growth 48h inconclusive, Pf growth 96h inconclusive
Cc1ccc2c(c1)COc1c3ccc(C(=O)NCC4CC4)cc3nn1-2	Shiga toxin inh 54, CHX counter 30
Cc1ccc(C)c(NC(=S)NNC(=O)c2ccco2)c1	none
COc1ccc(-n2cnnc2SCC(=O)NC2CC2)cc1	none (no result: Pf growth 48h, Shiga toxin inh, Pf growth 96h, CHX counter)
N/C(=N\OC(=O)c1ccc(Br)cc1)c1ccccc1	Shiga toxin inh 144.0, CHX counter 66.4
O=c1oc(Nc2cccc(Cl)c2)nc2ccccc12	Shiga toxin inh 47.5, CHX counter 36.1
CC(=O)C(Sc1ccc2nnc(-c3ccncc3)n2n1)C(C)=O	HCMV antiviral -62.4
O=C(c1cc2c(s1)-c1ccccc1OC2)N1CCc2ccccc2C1	Shiga toxin inh 56, Pf growth 96h inconclusive, CHX counter 87
COc1ccc(NC(=O)c2cc(-c3ccc(OC)c(OC)c3)nc3ccccc23)c(OC)c1	Pf growth 48h inconclusive, Pf growth 96h 10µM, HCMV antiviral -75
Cc1cc2nc(C(C)(C)C)c(CC3CCCCC3)n2c(C)c1Br	none (no result: Pf growth 48h, Shiga toxin inh, Pf growth 96h, CHX counter)
CCOC(=O)N1CCN(Cc2nc(-c3ccccc3)no2)CC1	Shiga toxin inh 62 (no result: Pf growth 96h)
CC(C)(C)c1cc(OC(=O)c2ccncc2)ccc1O	Pf growth 96h inconclusive
